Most compounds without a hit are left out; they make up all but 1.7% or so of the library.
12-LOX inh: inhibitors of human 12S-lipoxygenase ALOX12; AID 1671190; purified 12hLO, xylenol orange hydroperoxide absorbance; 580,000 compounds, 1.1% hits; Potency, µM (highest dose often 108 µM), most hits filed as inhibitors; P18054
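Purified human 12hLO (150 nM final) in 25 mM Hepes, 0.01% Triton X-100, pH 7.0 was preincubated 15 min at room temperature with compound. Then 40 uM arachidonic acid was added, 30 min. Hydroperoxide was read by Fe-XO absorbance ratio 573/405 nm.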
GRP78 ERSR act: induces the endoplasmic reticulum stress response in human glioma cells; U87-MG GRP78 promoter luciferase reporter, 16 h; Potency, µM, actives largely listed as activators; 420,000 compounds, 0.02% hits; AID 602332; also: series mostly up to about 76 µM; nearly all actives have a fitted effect of over 35% in size
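ERSR induction read as luciferase luminescence (Bright-Glo, 10 min at room temperature) in stably transfected human U87-MG glioma cells exposed to compounds for 16 h, using GRP78 as sensor.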
TrxR1 substrate: is turned over as a substrate by rat TrxR1 | 390,000 compounds, 0.01% hits | Potency, µM (highest dose often 114 µM) | AID 588456 | purified TrxR1 substrate turnover, NADPH consumption readout; also: nearly all actives have a fitted effect of over 50% in size
Target sequence (O89049 whole entry, looked up): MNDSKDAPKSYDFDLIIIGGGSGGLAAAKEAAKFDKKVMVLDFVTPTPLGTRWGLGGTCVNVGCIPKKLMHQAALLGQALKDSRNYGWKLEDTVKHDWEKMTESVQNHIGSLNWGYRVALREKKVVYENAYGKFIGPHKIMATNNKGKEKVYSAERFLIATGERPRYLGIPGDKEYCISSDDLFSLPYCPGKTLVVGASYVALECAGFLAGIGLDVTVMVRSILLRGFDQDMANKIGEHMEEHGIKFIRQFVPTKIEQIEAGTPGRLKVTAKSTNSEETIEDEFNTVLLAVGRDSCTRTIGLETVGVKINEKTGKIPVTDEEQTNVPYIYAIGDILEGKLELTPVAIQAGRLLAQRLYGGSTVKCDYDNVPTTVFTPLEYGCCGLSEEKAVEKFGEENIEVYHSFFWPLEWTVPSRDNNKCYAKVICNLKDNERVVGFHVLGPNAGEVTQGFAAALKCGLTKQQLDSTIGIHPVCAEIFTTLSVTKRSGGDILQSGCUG
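Rat TrxR1, dispensed at 90 nM, was prereduced with 400 uM NADPH (final) for 5 min at ~22 deg C, then incubated with compound 15 min before 400 uM selenite. A first-read NADPH fluorescence drop versus no-compound background flagged substrates.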
Anesthetic bind: binds horse apoferritin like a general anesthetic; apoferritin/1-aminoanthracene competitive binding, fluorescence; AID 485281; Potency, µM (doses to about 77.5 µM), most hits filed as inhibitors; 350,000 compounds, 0.074% hits; also: nearly all actives have a fitted effect of over 20% in size
Target sequence (P02791 2-175 limits assumed): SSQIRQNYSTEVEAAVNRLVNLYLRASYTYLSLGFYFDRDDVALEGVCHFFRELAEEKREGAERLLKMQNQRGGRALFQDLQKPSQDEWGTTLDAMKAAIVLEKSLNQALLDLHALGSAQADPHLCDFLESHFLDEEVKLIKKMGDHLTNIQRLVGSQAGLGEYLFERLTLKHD
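Steps: apoferritin (10 uM) was premixed with half-saturated 1-AMA in PBS, compounds were pin-transferred, plates stood 10 min at room temperature, fluorescence was read at 380/535 nm, and curves were fitted with a Hill equation.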
rTrxR1 inhibitor: rat TrxR1 inhibition; O89049; AID 588453; 390,000 compounds, 1% hits; recombinant rTrxR1, NADPH fluorescence consumption, selenite substrate; Potency, µM (series often up to 114 µM), most hits filed as inhibitors; also: nearly all actives have a fitted effect of over 65% in size
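Rat TrxR1 (90 nM in the dispensed reagent) was pre-reduced with 400 uM NADPH for 5 min at room temperature, then incubated with compound for 15 min. After 400 uM selenite was added, NADPH fluorescence (Ex 340/Em 450 nm) was followed for 8 min.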
mIDH1 inhibitor: inhibitors of human mutant IDH1 R132H; AID 602179; O75874; Potency, µM (titrated, usually from 76.6 µM), actives largely listed as inhibitors; 390,000 compounds, 0.093% hits; IDH1-R132H enzyme, NADPH consumption, diaphorase/resazurin fluorescence; also: nearly all actives have a fitted effect of over 65% in size
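IDH1-R132H (0.5 ug/mL dispensed) in pH 7.5 Tris buffer was preincubated 30 min with compound, then given a substrate mix of 0.016 mM NADPH and 2 mM alpha-KG for 80 min at room temperature; remaining NADPH was read by diaphorase/resazurin fluorescence.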
Numbers stand for hits; [ ] = another dose, or the depositor's remark. Calls follow the shape of the dose curve; as a rule, active = well fitted curve in the direction sought with a large enough effect; inconclusive = small, poorly fitted or top-dose-only effect, or another doubt; inactive = no such curve, though single readings can be large; an effect the other way counts as inactive or inconclusive.

Screening O=C(COC(=O)c1c[nH]c2ccccc12)Nc1ccc(CN2CCOCC2)cc1 returned 12-LOX inh inactive.
Cc1cc(C(=O)OC(C)C(=O)NC2CCCCC2C)c2ccccc2n1 (centres undefined) was read as 12-LOX inh inactive, GRP78 ERSR act inactive and mIDH1 inhibitor inactive.
Cn1nc(-c2nncn2-c2ccccc2)c2c1CCN(C(=O)CN1CCCCCC1)C2 was read as 12-LOX inh inactive.
Screening O=C(NC(=S)Nc1cccnc1)c1cccc(Cl)c1 returned 12-LOX inh inactive, GRP78 ERSR act inactive and mIDH1 inhibitor inactive.
`O=C(CCNS(=O)(=O)c1cccc2nsnc12)NCCC1=CCCCC1` gave 12-LOX inh inactive, GRP78 ERSR act inactive, TrxR1 substrate inactive, Anesthetic bind inactive, rTrxR1 inhibitor inconclusive and mIDH1 inhibitor inactive.
Screening CCN1C(=O)CC(Sc2ccccc2C(=O)O)C1=O (centres undefined) returned 12-LOX inh inactive, GRP78 ERSR act inactive, TrxR1 substrate inactive, Anesthetic bind inactive, rTrxR1 inhibitor inactive and mIDH1 inhibitor inactive.
`Cc1ccc(CNC(=O)Cc2c(C)c3cc(Cl)c(O)cc3oc2=O)cc1` gave 12-LOX inh inactive.
`COc1ccc([C@H]2CC(=O)C=C(c3cccc(Cl)c3O)C2)cc1OC` gave 12-LOX inh 22µM, GRP78 ERSR act inactive, TrxR1 substrate inactive, rTrxR1 inhibitor inactive and mIDH1 inhibitor inactive.
CC(C)c1ccc(C2CC(c3ccc(Br)cc3)=NN2C(N)=S)cc1 (centres undefined) was read as 12-LOX inh 44.7µM, GRP78 ERSR act inactive, TrxR1 substrate inactive, Anesthetic bind inactive, rTrxR1 inhibitor inactive and mIDH1 inhibitor inactive.
O=C(Nc1cccc(F)c1)/C(=C/c1ccco1)NC(=O)c1ccco1 was read as 12-LOX inh inconclusive, GRP78 ERSR act inactive, TrxR1 substrate inactive, Anesthetic bind inactive, rTrxR1 inhibitor 44.7µM and mIDH1 inhibitor inactive.
`COc1cc(NC(=O)COc2ccc(-n3ccnc3)cc2)cc(OC)c1` gave 12-LOX inh inconclusive, GRP78 ERSR act inactive, TrxR1 substrate inactive, Anesthetic bind inactive, rTrxR1 inhibitor inactive and mIDH1 inhibitor inactive.
Screening COc1cccc([S+](=O)([O-])N2CCn3c(nn(-c4cccc(Cl)c4)c3=O)C2)c1 returned 12-LOX inh 6.3µM.
Cc1ccccc1-c1cc(-c2c(C)noc2C)c2cncn2c1 was read as 12-LOX inh inactive.
`O[C@@H]1CO[C@H]2[C@@H]1OC[C@@H]2n1nnnc1-c1ccc(-c2ccccc2)cc1` gave 12-LOX inh inactive.
For Cc1ccc(S(=O)(=O)N2CCc3ccccc3CC2)cc1 the results were 12-LOX inh inactive, GRP78 ERSR act inactive, TrxR1 substrate inactive, rTrxR1 inhibitor inactive and mIDH1 inhibitor inactive.
Screening Cc1ccc2nc(-c3ccccc3)cc(C(=O)NCCN3CCOCC3)c2c1 returned 12-LOX inh inactive.
For CNC(=O)NC(=O)C(c1ccccc1)N(C)CC(=O)NCCOC (centres undefined) the results were 12-LOX inh inactive.
`CCCCn1c(N)c(N(CC(C)C)C(=O)c2cc(-c3ccc(OC)c(OC)c3)nc3ccccc23)c(=O)[nH]c1=O` gave 12-LOX inh inconclusive, GRP78 ERSR act inactive, TrxR1 substrate inactive, rTrxR1 inhibitor inactive and mIDH1 inhibitor inactive.
Screening Cc1cccc(C(=O)NC(C(=O)N2CCOCC2)C2CCN(C(=O)c3ccc4c(c3)OCO4)CC2)c1 (centres undefined) returned 12-LOX inh inactive.
For CC(C)(C)c1ccc(OCCNCc2ccccc2)cc1 the results were 12-LOX inh inconclusive, GRP78 ERSR act inactive, TrxR1 substrate inactive, Anesthetic bind inconclusive, rTrxR1 inhibitor inactive and mIDH1 inhibitor inactive.
For CCOc1ccc(C(=O)NC(=S)Nc2cccnc2)cc1[N+](=O)[O-] the results were 12-LOX inh inactive, GRP78 ERSR act inactive, TrxR1 substrate inactive, Anesthetic bind inactive, rTrxR1 inhibitor inactive and mIDH1 inhibitor inactive.
For CNc1ccnc(-c2ccccc2C)n1 the results were 12-LOX inh inconclusive and GRP78 ERSR act inactive.
For N#Cc1c(N)n[nH]c1CCCNC(=O)c1cc(-c2ccco2)nc2ccccc12 the results were 12-LOX inh 20µM.
S=c1sc2c(s1)SCCCS2 was read as 12-LOX inh 32µM.
Screening CCN(CC)c1ccc(NC(=O)CCCOc2cccc(C)c2)cc1 returned 12-LOX inh 40µM, GRP78 ERSR act inactive, TrxR1 substrate inactive, Anesthetic bind inactive, rTrxR1 inhibitor inactive and mIDH1 inhibitor inactive.
Screening Cc1ccc(C)c(C(=O)C[n+]2cccc(Br)c2)c1 returned GRP78 ERSR act inactive, TrxR1 substrate inactive and rTrxR1 inhibitor inactive.
Screening CC(C)NC(=S)N/N=C/c1sc(N2CCCCC2)nc1-c1cccs1 returned 12-LOX inh 35.5µM, GRP78 ERSR act inactive, TrxR1 substrate inactive, Anesthetic bind inactive, rTrxR1 inhibitor inactive and mIDH1 inhibitor inactive.
Cc1ccc(-c2nc3cnccn3c2NCCC(=O)NCc2ccco2)cc1 was read as 12-LOX inh 50µM.
COc1ccc(-c2oc3ccccc3c2C(=O)Oc2ccccc2)cc1 was read as 12-LOX inh inactive, GRP78 ERSR act inactive, TrxR1 substrate inactive, Anesthetic bind inactive, rTrxR1 inhibitor 16µM and mIDH1 inhibitor inactive.
For COc1cc(CNc2ccc(N3CCCC3)cc2)ccc1OCc1ccccc1F the results were GRP78 ERSR act inactive, TrxR1 substrate inactive, Anesthetic bind inactive, rTrxR1 inhibitor 10µM and mIDH1 inhibitor inactive.
For O=C(CCC(=O)N1CCN(c2ccc(F)cc2)CC1)N1CCN(c2ccc(F)cc2)CC1 the results were 12-LOX inh 1.8µM, GRP78 ERSR act inactive, TrxR1 substrate inactive, Anesthetic bind inactive, rTrxR1 inhibitor inactive and mIDH1 inhibitor inactive.
For O=C(/C=C/C(=O)c1ccc(Cl)cc1)c1ccccc1 the results were 12-LOX inh 2.51µM.

Bioassay records deposited in PubChem BioAssay by National Center for Advancing Translational Sciences (NCATS).
